# From PubChem BioAssay (NCI)
# “And” between values parts separate entries of the source, which are not always exact repeats. Identical values can stand only once. This is part of a sample that, as a whole, favours compounds with a hit. Of some 83,000 tested, about 20% had one in any assay.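 Single-dose data. Exposure time 48 hours. Values below 10 considered active.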 Unmarked numbers belong to inactive results.
# Tested on: SNB-19 CNS
# Assay: NCI-60 one-dose screen, 48 h (100 = growth as untreated, 0 = no growth, -100 = all killed)
# Details: 10 µM unless noted
row,Structure (SMILES),growth
1,CC(=O)OC(C)C(=O)NCC(C)O (stereo not given),110%
2,Nc1cc(N)c(N)cc1N,84.5%
3,c1ccc(CNCCNCc2ccccc2)cc1,107%
4,CC(=O)NCC(=O)c1ccc([N+](=O)[O-])cc1,103%
5,O=C(O)CCCl,104%
6,Oc1ccc(Cc2ccccc2Cl)c(O)c1,100%
7,COc1ccc(Nc2ccc3ccccc3c2)cc1,79.5%
8,Cc1cc(-c2ccc(N=Nc3ccc4c(S(=O)(=O)O)cc(S(=O)(=O)O)c(N)c4c3O)c(C)c2)ccc1N=Nc1ccc2c(S(=O)(=O)O)cc(S(=O)(=O)O)c(N)c2c1O,111%
9,CCCCCCCCCCCCCCCc1ccc(N)c(OC2OC(CO)C(O)C(O)C2O)c1 (stereo not given),101%
10,CC1=C/C(O)CC(=O)Cc2nc(co2)C(=O)N2CCC=C2C(=O)OC(C(C)C)C(C)/C=C\C(=O)NC/C=C\1 (stereo not given),89.8%
11,Cl,99.3%
12,CCCCOC(=O)/C=C\C(=O)NC(N)=O,91.4%
13,Cn1cnc([N+](=O)[O-])c1Sc1ncn[nH]1,111%
14,CCCCCCCCCCCCCCCCC(C(=O)O)C(O)(CC(=O)O)C(=O)O (stereo not given),110% and 15%
15,CCc1cc(C)cc(O)c1,103%
16,c1ccc2c(c1)OC1OC2Oc2ccccc21,97.6%
17,CC(C)NC(=O)N/C=C(\C#N)C(N)=O,110%
18,O=[N+]([O-])c1cccc(SSc2cccc([N+](=O)[O-])c2)c1,91.1%

row,Structure (SMILES),growth
1,ClCCOCCOc1ccc(C2CCCCC2)cc1,98.4%
2,Cc1cc2ccccc2cn1,95.3% and 97.7%
3,N#CC(C#N)N=Nc1ccc(Cl)cc1,94.2%
4,O=CN1CCCCC1,107%
5,C/C(=C\c1ccccc1)c1ccccn1,92.1%
6,OCC1OC(O)C(O)C(O)C1O (stereo not given),107%
7,COc1ccc(C(=O)CC(c2ccccc2)C(C#N)c2ccccc2)cc1 (stereo not given),92.4%
8,NC1CCC(C(=O)O)CC1 (stereo not given),105% and 110%
9,Nc1ccc2c(O)cc(S(=O)(=O)O)cc2c1,91.6% and 104%
10,CN1CNC(=O)NC1,109% and 103%
11,COc1ccc(N/C=C/C2=[N+](C)c3ccccc3C2(C)C)c(OC)c1,102%
12,N#CC(C#N)N=Nc1cc(Cl)ccc1Cl,93.6%
13,Nc1nc(N)c2[nH]cnc2n1,96.1%
14,Cc1cc(-c2cc(C)c(O)c(C)c2)cc(C)c1O,83.8%
15,Fc1ccc([I+]c2ccc(F)cc2)cc1,70%
16,COc1cc(C(O)C2C(=O)OCC2C2(c3ccc4c(c3)OCO4)SCCCS2)cc(OC)c1OC (stereo not given),96.4%
17,OCCN1CCCCCCC1,101%
